# This excerpt belongs to a sample that is enriched for the strongest signals.
# Assays:
# Assay in all cases: glycan array binding signal (z-score within array); higher = stronger binding
# Details in all cases: glycan notation: IUPAC condensed, linker removed
# [1] = molecular target: Fuc(a1-2)Gal(b1-3)GlcNAc6S
# Procedure, shortened: (§1)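 Arrays were curated from the Consortium for Functional Glycomics database, 3228 in total, and kept only where the protein sequence was available. Binding is expressed as a within-array Z-score. This score was averaged across arrays of the same protein sequence at different concentrations or buffers and across linkers, and negative values can be read as non-binding.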
# [2] = molecular target: Fuc(a1-2)Gal(b1-4)GlcNAc(b1-3)Gal(b1-4)GlcNAc(b1-2)Man(a1-3)[Fuc(a1-2)Gal(b1-4)GlcNAc(b1-3)Gal(b1-4)GlcNAc(b1-2)Man(a1-6)]Man(b1-4)GlcNAc(b1-4)GlcNAc
# Procedure, shortened: as §1
# [3] = molecular target: Fuc(a1-2)Gal(b1-4)[Fuc(a1-3)]GlcNAc(b1-2)[Fuc(a1-2)Gal(b1-4)[Fuc(a1-3)]GlcNAc(b1-4)]Man(a1-3)[Fuc(a1-2)Gal(b1-4)[Fuc(a1-3)]GlcNAc(b1-2)Man(a1-6)]Man(b1-4)GlcNAc(b1-4)GlcNAc
# Procedure, shortened: as §1
# [4] = molecular target: Fuc(a1-2)[Gal(a1-3)]Gal(b1-3)GlcNAc
# Procedure, shortened: as §1
# [5] = molecular target: Fuc(a1-2)[Gal(a1-3)]Gal(b1-4)GlcNAc(b1-2)Man
# Procedure, shortened: as §1
# [6] = molecular target: Fuc(a1-2)[Gal(a1-3)]Gal(b1-4)GlcNAc(b1-6)GalNAc
# Procedure, shortened: as §1
# [7] = molecular target: Fuc(a1-2)[GalNAc(a1-3)]Gal(b1-4)GlcNAc(b1-2)Man(a1-3)[Fuc(a1-2)[GalNAc(a1-3)]Gal(b1-4)GlcNAc(b1-2)Man(a1-6)]Man(b1-4)GlcNAc(b1-4)GlcNAc
# Procedure, shortened: as §1
# [8] = molecular target: Fuc(a1-2)[GalNAc(a1-3)]Gal(b1-4)GlcNAc(b1-6)GalNAc
# Procedure, shortened: as §1
# [9] = molecular target: Gal(a1-3)Gal(b1-3)GlcNAc
# Procedure, shortened: as §1
# [10] = molecular target: Gal(a1-3)Gal(b1-3)GlcNAc(b1-2)Man(a1-3)[Gal(a1-3)Gal(b1-3)GlcNAc(b1-2)Man(a1-6)]Man(b1-4)GlcNAc(b1-4)GlcNAc
# Procedure, shortened: as §1
# [11] = molecular target: Gal(a1-4)Gal(b1-4)GlcNAc(b1-3)Gal(b1-4)Glc
# Procedure, shortened: as §1
# [12] = molecular target: Gal(b1-3)Gal(b1-4)GlcNAc
# Procedure, shortened: as §1
# [13] = molecular target: Gal(b1-3)GlcNAc(a1-6)Gal(b1-4)GlcNAc
# Procedure, shortened: as §1
# [14] = molecular target: Gal(b1-3)GlcNAc6S
# Procedure, shortened: as §1
# [15] = molecular target: Gal(b1-3)[Neu5Ac(a2-6)]GlcNAc(b1-4)Gal(b1-4)Glc
# Procedure, shortened: as §1
# [16] = molecular target: Gal(b1-4)GlcNAc(b1-2)[Gal(b1-4)GlcNAc(b1-6)]Man(a1-6)[Gal(b1-4)GlcNAc(b1-2)Man(a1-3)]Man(b1-4)GlcNAc(b1-4)GlcNAc
# Procedure, shortened: as §1
# [17] = molecular target: Gal(b1-4)GlcNAc6P
# Procedure, shortened: as §1
# [18] = molecular target: Gal3S(b1-3)[Fuc(a1-4)]GlcNAc
# Procedure, shortened: as §1
# [19] = molecular target: Gal6S(b1-4)Glc
# Procedure, shortened: as §1
# [20] = molecular target: GalNAc(b1-3)Gal(a1-4)Gal(b1-4)GlcNAc(b1-3)Gal(b1-4)Glc
# Procedure, shortened: as §1
# [21] = molecular target: GalNAc(b1-3)GalNAc
# Procedure, shortened: as §1
# [22] = molecular target: GalNAc(b1-3)GlcNAc
# Procedure, shortened: as §1
# [23] = molecular target: Man(a1-2)Man(a1-3)[Man(a1-2)Man(a1-6)]Man(a1-6)[Man(a1-2)Man(a1-2)Man(a1-3)]Man(b1-4)GlcNAc(b1-4)GlcNAc
# Procedure, shortened: as §1
# [24] = molecular target: Man(a1-3)[Man(a1-6)]Man(a1-6)[Man(a1-2)Man(a1-3)]Man(b1-4)GlcNAc(b1-4)GlcNAc
# Procedure, shortened: as §1
binder,measurement,setting,value
SialidaseA (Arthrobacter ureafaciens) (protein) MRSNSTSAPSLVRRAATGVLTCAVSIGLLAGLGLPAQAAPTPPNSPTLPPGSFSETNLAADRTAANFFYRIPALTYLGNDVVLAAWDGRPGSAADAPNPNSIVQRRSTDGGKTWGPVQVIAAGHVADASGPRYGYSDPSYIYDAEANKVFAFFVYSKDQGFGGSQFGNDDADRNVISSAVIESSDAGVTWSQPRLITSVTKPGTSKTNPAAGDVRSNFASSGEGIQLKYGPHKGRLIQQYAGDVRQADGSNKIQAYSVYSDDHGVTWHKGANVGDRMDENKTVELSDGRVLLNSRDNANRGYRKVAVSTDGGATYGPVSQDTELPDPANNGAIARMFPNAAQGSADAKKLIFTNANSKTGRENVSARVSCDDGETWPGVRTIRSGFSAYSTVTRLADGKFGVLYEGNYTDNMPFATFDDAWLNYVCAPLAVPAVNIAPSATQEVPVTVTNQEATTLSGATATVYTPSGWSATTVPVPDVAPGASVTVTVALTAPADASGPRSLNAAFTTADGRVSQFTFTATTPVAPQVGLTITGSAPARDVAANPYQAGDVLGYTLNVKSTANVAANSVPLTGTFDSGFLPPAAPNCRYNNLAAGASYNCTTAKHTITAADMERGYFVPEATFSITSTTTPSLTKTVQFTGAAVALRDGLISADISGARTDVGRDLATRPYAAGELVPYAFTVKNTSPFVEQVVPTAGNFSPFLPAGAGNCRYLSLPAGQSYECATPRHAVTAEEVEQGFFVPDTTWEVSAAGQSTRTYRINGGEVDLLVRDAALSATVVAEWKDADGDRFASAGDPVTFTYTVGNAGNVALTGLEAPDAGISLPFLAPGDTATATREHVLTAADVAGGSLAASAFEATARNGSKEVTATAEGQPLELKVQPAQPSKEPELTVQDLEDQTPPFDLGTAFKYRTGQKVSLAGLEYGQWYYVYLNKTGYRLGWMFPTTGDTVEFILPPEVRNGRDDVVVLDKDGRRVSFDRLQVTPKGEKI,glycan array binding signal (z-score),[1],-0.849
same,glycan array binding signal (z-score),[2],1.3
same,glycan array binding signal (z-score),[3],0.318
same,glycan array binding signal (z-score),[4],-0.478
same,glycan array binding signal (z-score),[5],-0.252
same,glycan array binding signal (z-score),[6],-0.849
same,glycan array binding signal (z-score),[7],-0.021
same,glycan array binding signal (z-score),[8],-0.733
same,glycan array binding signal (z-score),[9],-0.563
same,glycan array binding signal (z-score),[10],0.062
same,glycan array binding signal (z-score),[11],-0.51
same,glycan array binding signal (z-score),[12],-0.643
same,glycan array binding signal (z-score),[13],-0.544
same,glycan array binding signal (z-score),[14],-0.625
same,glycan array binding signal (z-score),[15],2.48
same,glycan array binding signal (z-score),[16],-0.46
same,glycan array binding signal (z-score),[17],-0.685
same,glycan array binding signal (z-score),[18],-0.337
same,glycan array binding signal (z-score),[19],-0.719
same,glycan array binding signal (z-score),[20],-0.337
same,glycan array binding signal (z-score),[21],-0.689
same,glycan array binding signal (z-score),[22],-0.637
same,glycan array binding signal (z-score),[23],-0.441
same,glycan array binding signal (z-score),[24],-0.172

# Source: the supplement of paper PMC8728848
